Screens (PubChem BioAssay)
A selection: hits, their analogues and other compounds. The true share with any hit is near 3.7%.
D3 antag: antagonists of human D3 dopamine receptor | max response, negative = inhibition, % | AID 652054 | D3R cells, DiscoveRx beta-arrestin luminescence, antagonist mode; stronger effect = lower value | hit rate 2.5% among 360,000; in the data active = max response below about -50%; inconclusive = no clear call, values can overlap the other calls; also: % is scaled to controls: 0 for no effect and ±100 for the full control effect
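Cells plated overnight at 1500 cells/well, then exposed to library compounds with dopamine controls for 90 minutes at 37 degrees C. DiscoveRx reagent added for 30–60 minutes at room temperature; luminescence read, quantitative HTS format.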
RGS4 inh: blocks human RGS4-accelerated GTP hydrolysis; P49798; Transcreener GDP fluorescence polarization, RGS4-accelerated GTP hydrolysis; Potency, µM (doses to about 114 µM), inactives show top-dose activity change, negative = inhibition, most hits filed as inhibitors; hit rate 0.039% among 390,000; also: potency is read from the fitted curve at half-maximal effect; % is scaled to controls: 0 for no effect and ±100 for the full control effect; nearly all actives have a fitted effect of over 75% in size
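MLSMR compounds (23 nl, pin-transferred) preincubated 10 min at room temperature with a 500nM (2x) first reagent, then RGS4 at 900nM (2x) plus Transcreener GDP mix added; fluorescence polarization (620/688 nm) read before and after 90 min at 30 °C.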
PTHR1 agonist: agonists of human PTHR1 parathyroid hormone receptor; Q03431; HEK293 GP2 PTHR1 cells, GloSensor cAMP luminescence, 1 h; Potency, µM (top dose mostly 115 µM), without a hit: at the top dose activation, actives largely listed as activators; hit rate 0.075% among 410,000; also: potency is read from the fitted curve at half-maximal effect; nearly all actives have a fitted effect of over 55% in size
Target sequence (Q03431 whole entry, looked up): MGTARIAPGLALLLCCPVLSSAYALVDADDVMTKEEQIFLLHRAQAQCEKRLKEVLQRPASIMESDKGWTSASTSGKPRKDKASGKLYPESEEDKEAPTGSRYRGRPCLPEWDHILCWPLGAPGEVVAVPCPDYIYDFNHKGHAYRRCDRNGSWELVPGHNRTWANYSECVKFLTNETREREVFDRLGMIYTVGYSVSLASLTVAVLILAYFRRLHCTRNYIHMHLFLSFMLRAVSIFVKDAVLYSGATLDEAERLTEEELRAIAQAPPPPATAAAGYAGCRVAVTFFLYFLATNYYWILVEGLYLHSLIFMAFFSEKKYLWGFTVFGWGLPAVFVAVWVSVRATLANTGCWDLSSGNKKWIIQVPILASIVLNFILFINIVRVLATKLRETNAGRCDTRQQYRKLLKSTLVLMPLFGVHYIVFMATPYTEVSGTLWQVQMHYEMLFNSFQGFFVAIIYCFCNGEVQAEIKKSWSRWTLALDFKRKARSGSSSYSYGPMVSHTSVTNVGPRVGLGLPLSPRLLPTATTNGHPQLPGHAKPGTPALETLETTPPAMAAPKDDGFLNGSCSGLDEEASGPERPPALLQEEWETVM
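HEK-293-derived GP2 cells expressing PTHR1 and a GloSensor cAMP reporter, 3,000/well, plated overnight, given luciferin plus IBMX (each 0.5 mM as added) for 1 h at 37 °C, then compound for 1 h at 37 °C. Luminescence was read after 15 min at room temperature.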
B2AR arrestin: agonists driving beta-arrestin recruitment to human beta2-adrenergic receptor. P07550. beta-arrestin recruitment to beta2AR, cell-based reporter. Potency, µM (doses to about 46.1 µM), for the others: at the top dose activation, usual class: activators. hit rate 0.02% among 330,000. AID 492947;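 also: potency is read from the fitted curve at half-maximal effect; 0% = DMSO controls and full agonism = EC100 isoproterenol or metaproterenol; nearly all actives have a fitted effect of over 65% in size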
DRD3 agonist: agonists of human D3 dopamine receptor; P35462; D3R DiscoveRx beta-arrestin cells, luminescence, 90 min; max activation, %; hit rate 0.58% among 410,000; AID 652048; in the data active = max activation above about 30%; also: 0% is about no effect
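Cells at 1500/well, incubated overnight, then treated with pinned compounds (dopamine as control) for 90 min at 37 degrees C. DiscoveRx reagent added for 30 - 60 minutes at room temperature; luminescence read.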
BRCA1 expr act: increases BRCA1 expression; MCF7-BRCA1-FFLuc reporter, luminescence, 48 h; response scale: scaled: vehicle 0%, 10 µM genistein 100%; Potency, µM (doses to about 46.1 µM), for the others: at the highest dose activation, usual class: activators; hit rate 1.1% among 380,000; also: potency is read from the fitted curve at half-maximal effect; nearly all actives have a fitted effect of over 80% in size
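Luminescence from a BRCA1-driven firefly luciferase in MCF7 cells was the read-out, taken 15 min after substrate addition following 48 h compound exposure at 37 °C. Data were normalized to a 10 microM genistein control and DMSO vehicle.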
Numbers without * were called inactive; i = inactive; ? = inconclusive; . = no result shown; [ ] = another dose, or the depositor's remark. Unless noted, calls follow the shape of the dose curve; as a rule, active = well fitted curve in the direction sought with a large enough effect; inconclusive = small, poorly fitted or top-dose-only effect, or another doubt; inactive = no such curve, though single readings can be large; an effect the other way counts as inactive or inconclusive.

SMILES	D3 antag	RGS4 inh	PTHR1 agonist	B2AR arrestin	DRD3 agonist	BRCA1 expr act
COc1cccc(C2=CC(c3ccc(OC)c(OC)c3OC)n3ncnc3N2)c1 (stereo not given)	.	-12%	i	.	-13	.
Cc1ccn2c(NC3CCCC3)c(-c3ccccn3)nc2c1	-10	-16%	i	0%	-19	-64%
COc1ccc([C@H]2C[C@@H](n3cc(C4CC4)nn3)[C@H](O)CN2CC2CCCCC2)cc1	-3	.	-8%	.	-1	-29%
O=C(NCCN1CCOCC1)c1sc2cc(Cl)ccc2c1Cl	1	-20%	i	0%	7	?
O=C(N/N=C/c1cccc([N+](=O)[O-])c1O)c1cccs1	-25	-35%	-19%	0%	-21	-84%
O=C(Nc1cccc(C(F)(F)F)c1)c1csc(COCCO)n1	0	.	-22%	.	-2	42%
Cc1cc2c(cc1C)N(C(=O)CCl)CCN2C(=O)CCl	?	-46%	-40%	.	-4	-95%
Cc1nn(-c2ccc(N3CCOCC3)nn2)c(C)c1CCC(=O)NCc1ccc(Cl)cc1	.	20%	7%	.	-3	2%
O=C(C1=C[C@@H](c2csc3ccccc23)C[C@@H](OCc2ccc(CO)cc2)O1)N1CCN(Cc2ccccc2)CC1	-53*	-20%	-9%	0%	-7	-35%
C[C@H](CO)N1C[C@H](C)[C@@H](CN(C)S(=O)(=O)c2cccc(F)c2)Oc2ncc(Br)cc2C1=O	?	.	-26%	.	-7	1%
CN(C)S(=O)(=O)c1ccc(NC(=O)CSc2ncnc3ccccc23)cc1	30	26%	-21%	0%	-4	-8%
COc1cc(N=Nc2ccc3ccccc3c2)ccc1O	-22	16%	-3%	1%	-2	5µM*
COc1cc(C(=O)N/N=C/c2ccc(OC)c(CN3CCN(c4ccc(F)cc4)CC3)c2)ccc1O	-75*	-14%[56.9 µM]	-5%	0%	-13	-1%
COc1ccccc1CNC(=O)[C@H](C)NC(=O)C1CCN(C(=O)[C@@H](N)C(C)C)CC1	-5	-16%	-18%	-1%	38*	1%
O=C1NC(=S)N/C1=C/c1cccc2ccccc12	7	-21%	i	1%	1	13µM*
Cn1c(-c2ccc(F)cc2)cc2onc(-c3c(F)cccc3Cl)c2c1=O	23	-8%	-44%	0%	-7	2µM*
COC(=O)CNc1nc(Cl)nc(Nc2ccc(Cl)cc2)n1	1	?	i	-1%	8	0%
Cc1ccc(S(=O)(=O)N(C)CC(=O)N(C)Cc2cccs2)cc1	13	.	-24%	.	3	-8%
O=C(COC(=O)c1ccc(Cl)cc1[N+](=O)[O-])NCc1ccco1	0	-1%	-11%	0%	-7	-2%
COc1cc(-c2nc(-c3ccc(NC(=O)c4ccc(Br)o4)cc3)no2)cc(OC)c1OC	39	?	-21%	0%	105*	-31%
CN(Cc1ccccc1)C(=O)c1nc2ccccn2c1CNCCCOc1cccnc1	-56*	11%	-12%	0%	-16	2%
CCCS(=O)(=O)N1CCN(C(=O)COc2ccc(-c3ccccc3)cc2)CC1	2	-39%[56.9 µM]	-4%[57.5 µM]	0%	1	5%
Cc1cc(C)c(NC(=O)CN(C)C(=O)CCC(=O)c2ccc(C)s2)c(C)c1	-16	-8%	-38%	0%	-2	-16%
O=C(C[n+]1cc(-c2ccc(Cl)cc2)n2c1CCCCC2)c1ccccc1	-63*	-15%	17%	0%	-30	-25%
Cc1cc(C)nc(SCC(=O)Nc2nc(-c3ccccc3)c(-c3ccccc3)o2)n1	43	-25%	-27%	13%	33*	-37%
SMILES	D3 antag	RGS4 inh	PTHR1 agonist	B2AR arrestin	DRD3 agonist	BRCA1 expr act
CC1(C(=O)NCCc2c[nH]c3ccccc23)CCN1Cc1ccccc1OC(F)F (stereo not given)	-24	.	18%	.	-10	-39%
COc1ccc(CNC(=O)C2=CC(c3ccc(C)cc3)=NS(=O)(=O)N2C)cc1	-11	-6%	-24%	0%	-9	-3%
O=C1C(Cc2ccccc2)Nc2ncnc(N3CCN(c4ccccc4)CC3)c2N1Cc1ccccc1 (stereo not given)	-15	7%	17%	0%	-29	-8%
CSc1ccc(C2=CC(=O)C[C@H](c3ccc4c(c3)OCO4)C2)cc1	-52*	8%	i	0%	-31	20%
CC1CCN(CC(=O)Nc2ccc(Cl)cc2[N+](=O)[O-])CC1	-10	-14%	i	0%	2	-2%
COC(=O)c1ccc(C)c(NC(=O)c2ccc(CN3CCc4ccccc4C3)cc2)c1	-92*	3%	-73%	3%	-19	-30%
O=C(Cc1ccc(F)cc1)Nc1cccc(-c2nc3cccnc3s2)c1	.	-2%	i	.	-7	.
COc1ccc(NC(=O)COC(=O)c2cccn2C)cc1S(=O)(=O)N1CCCCC1	9	20%	-21%	-1%	0	-29%
Cc1c(Cl)cccc1NC(=S)NNc1ncc(C(F)(F)F)cc1Cl	-75*	-23%	-51%	0%	-75	-87%
COc1cc(-c2nc(C(=O)NC3CCN(Cc4ccccc4)CC3)cc3c2[nH]c2ccccc23)cc(OC)c1OC	-117*	20%	5%	-1%	-63	-61%
C=CCc1cccc2cc(-c3nc4ccc(C)cc4[nH]3)c(=O)oc12	.	24%	i	.	4	2µM*
O=C(C1=C[C@H](c2ccccc2)C[C@H](OCc2ccc(CO)cc2)O1)N1CCN(Cc2ccccc2)CC1	-50*	-7%	-23%	0%	-35	-8%
COC(=O)C[C@](O)(CCCC(C)(C)O)C(=O)O[C@@H]1C(OC)=CC23CCCN2CCc2cc4c(cc2[C@H]13)OCO4 (stereo not given in full)	.	.	.	.	-9	.
O=C(c1ccc(NC2=NC3CS(=O)(=O)CC3S2)cc1)N1CCN(c2ccccc2F)CC1 (stereo not given)	-61*	-5%	-4%	-1%	-10	-13%
CCCCn1nnnc1C(C1CC1)N1CCN(C/C=C/c2ccccc2)CC1 (stereo not given)	-137*	.	4%	.	-13	-13%
CCOc1ccc(-c2c(=O)n(OCc3ccc([N+](=O)[O-])cc3)c3ccccc3[n+]2[O-])c(OCC)c1	9	5%	0%	.	6	-6%
c1coc(-c2nn3c(-c4ccco4)nnc3s2)c1	2	-34%	-23%	0%	-6	21%
CN(C)c1nc(-c2ccccc2)nnc1C(F)(F)F	-64*	3%	i	0%	3	-26%
CNC(=O)COc1ncnc2sc(C)c(C)c12	0	1%	-7%	0%	-12	-3%
O=C(C(=O)N1CCN(C(=O)OCc2ccccc2)CC1)c1cccs1	20	.	-45%	.	0	.
CCCCOc1ccc(C(=O)C(CN2CCOCC2)c2ccccc2)cc1 (stereo not given)	-54*	-23%	-25%	-1%	-2	-110%
